{
  "source": "PubChem BioAssay (NCATS)",
  "note": "A number with no mark means an inactive call.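 The calls were made as follows: active = calcium activation more than 3 SD above the typical response in the agonist read; inactive = the rest.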",
  "data": [
    {"target": "Thyrotropin-releasing hormone receptor (Homo sapiens) (UniProt P34981)", "sequence (P34981 whole entry, looked up)": "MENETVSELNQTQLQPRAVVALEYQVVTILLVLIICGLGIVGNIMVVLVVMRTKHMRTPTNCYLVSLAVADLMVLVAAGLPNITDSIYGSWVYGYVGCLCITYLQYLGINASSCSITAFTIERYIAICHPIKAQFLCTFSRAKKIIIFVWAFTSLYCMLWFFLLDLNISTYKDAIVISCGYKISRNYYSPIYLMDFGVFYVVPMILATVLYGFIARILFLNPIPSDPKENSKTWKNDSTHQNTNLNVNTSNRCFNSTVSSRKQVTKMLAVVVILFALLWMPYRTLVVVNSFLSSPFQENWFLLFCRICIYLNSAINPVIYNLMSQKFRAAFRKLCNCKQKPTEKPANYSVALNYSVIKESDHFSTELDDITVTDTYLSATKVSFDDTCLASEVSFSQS", "test": "qHTS for Small Molecule Agonists and Allosteric Enhancers of Human TRH Receptor: Validation Screen for Agonists (AID 493127);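 also: intracellular calcium rise by fluo-8 fluorescence before TRH EC20 addition; 0% is about no effect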", "conditions": "TRH receptor agonist cell assay; at 2 µM; stronger effect = higher value", "text": "NIH Chemical Genomics Center [NCGC]\nNIH Molecular Libraries Probe Centers Network [MLPCN]\nAssay Submitter (PI): Marvin Gershengorn\nThis project aims to identify small drug-like molecules that activate (agonists) the thyrotropin releasing hormone (TRH) receptor (TRHR) or enhance its TRH-stimulated activity (allosteric enhancers). TRHR, a drug-accessible cell surface receptor expressed in specific brain regions, and its ligand TRH have been implicated in several central nervous system disorders, including depression and anxiety. Small molecule TRHR agonists or allosteric enhancers that are metabolically stable and able to cross the blood-brain barrier might serve as probes to elucidate the roles of brain TRH receptors in animal models, and might be valuable as lead compounds for the development of drugs to treat patients with central nervous system disorders.\nUpon TRHR-Gq activation in TRHR cells, intracellular calcium is released from stores in the endoplasmic reticulum. […] This validation screen measures compound-induced activation of calcium release.\nFor the HTS assay freshly prepared cells are plated at a density of 2000/well in 3 ul of complete DMEM medium containing 10% serum in 1536-well plates and cultured over night at 37 C in a humidified incubator with 5% CO2. The next day, 2 ul of a no wash calcium dye (ABD Bioquest) was added to the cells and plates were incubated at room temperature for 1 hour. For the assay, assay plates were loaded into the FDSS kinetic plate reader. A 10 cycle (1 second/cycle) baseline measurement is taken and then the FDSS online 1536 pintool delivers 23 nl of compound library (as well as TRH controls) to the plate. The plate is measured for kinetically at 1 cycle/sec for 180 seconds and is considered to be the agonist portion of the assay (eg, compounds which activate a positive calcium response during this portion are flagged as potential agonists). Following the 180 second read, 1 ul of either an EC20 (positive modulation assay) is delivered by an onboard pipette head. Measurements are taken kinetically for an additional 180 seconds.\nTRHR FDSS Screening Protocol\n1. Reagent, 3 uL 2000 cells/well 1536 TC treated Black plate in media containing 10% FCS\n2. Time, 18 hours, 33.5C 5% CO2 (cells grown at 37C)\n3. Reagent, 2 uL ABD fluo-8 Ca dye\n4. Time, 30 min-1.5hrs hours, Room temp (6 plates/batch)\n5. Detector, EX 480/EM 530C, FDSS 10 cycles baseline (1sec/cycle)\n6. Compound, 23 nL of stock solution from library\n7. Detector, EX 480/EM 530C, FDSS 230 cycles (1sec/cycle) Agonist mode\n8. Compound, 1 ul EC20 of TRH made up in HEPES HBSS, 10 nM final\n9. Detector, EX 480/EM 530C, FDSS 100 cycles (1sec/cycle) Potentiator mode", "units": {"activation": "%"}, "values": [
      {"smiles": "C=C/C(C)=C/[C@@]1(C)SC(=O)C(C)=C1O", "activation": 0.875},
      {"smiles": "COc1ccccc1N1CCN(CCCCNS(=O)(=O)c2cccc3c(N(C)C)cccc23)CC1", "activation": -3.25},
      {"smiles": "OCC1O[C@H](O)C(Cl)C(O)C1O", "note": "(stereo not given in full)", "activation": 0.688},
      {"smiles": "N=C(N)SCCc1ccc(CCSC(=N)N)cc1", "activation": 1.12},
      {"smiles": "O=C(O)c1cc(=O)c2ccccc2[nH]1", "activation": 0.125},
      {"smiles": "Cc1cc(NC(=O)Nc2ccc3c(ccn3C)c2)sn1", "activation": 0.625},
      {"smiles": "O=C1C(SCCO)=C(SCCO)C(=O)c2ccccc21", "activation": -3.25},
      {"smiles": "Cc1ccc(O)c(N=Nc2ccccc2)n1", "activation": 0.875},
      {"smiles": "NC(N)=NC(=O)c1nc(Cl)c(N2CCCCCC2)nc1N", "activation": 3.31},
      {"smiles": "O=C(/C=C/c1ccc(O)c(O)c1)OCCc1ccccc1", "activation": 0.812},
      {"smiles": "CC1(C)CCC=[N+]1[O-]", "activation": 1.19},
      {"smiles": "CCCCCCCCCCCCCCCC(=O)NCC(COP(=O)([O-])OCC[N+](C)(C)C)OCC", "note": "(stereo not given)", "activation": 0.812},
      {"smiles": "CO/N=C(\\C(=O)N[C@@H]1C(=O)N2C(C(=O)O)=C(COC(C)=O)CS[C@H]12)c1csc(N)n1", "note": "(stereo in doubt)", "activation": 0.688},
      {"smiles": "CC(C)Cc1ccc([C@H](C)C(=O)O)cc1", "activation": 0.688},
      {"smiles": "c1ccc(-c2ccccn2)nc1", "activation": 0},
      {"smiles": "Nc1ccn([C@@H]2O[C@H](CO)[C@@H](O)[C@@H]2O)c(=O)n1", "activation": -0.125},
      {"smiles": "Clc1ccc(N2CCN(Cc3c[nH]c4ncccc34)CC2)cc1", "activation": 2.19},
      {"smiles": "O=C(O)CNC(=O)C(CS)Cc1ccccc1", "note": "(stereo not given)", "activation": 0.625},
      {"smiles": "O=C(/C=C/c1ccc(O)cc1)c1ccc(O)cc1O", "activation": -5.19},
      {"smiles": "O=C(c1cc(O)c(O)c([N+](=O)[O-])c1)c1ccccc1F", "activation": -0.125},
      {"smiles": "N#C/C(=C\\c1ccc(O)c(O)c1)C(=O)NCc1ccccc1", "activation": 1.31},
      {"smiles": "NCCCCC(=O)O", "activation": -0.25},
      {"smiles": "COc1ccc(NC(=O)/C=C/c2ccc(Cl)cc2)cc1", "activation": 1.19},
      {"smiles": "OC[C@H]1O[C@@H](n2cnc3c(NC4CCCCC4)ncnc32)[C@H](O)[C@@H]1O", "activation": 0.562},
      {"smiles": "C[C@@H](CN1CCC(Cc2ccccc2)CC1)[C@@H](O)c1ccc(O)cc1", "activation": 2.75},
      {"smiles": "CN[C@H](CC(C)C)C(=O)N[C@H]1C(=O)N[C@@H](CC(N)=O)C(=O)N[C@H]2C(=O)N[C@H]3C(=O)N[C@H](C(=O)N[C@H](C(=O)O)c4cc(O)cc(O)c4-c4cc3ccc4O)[C@H](O)c3ccc(c(Cl)c3)Oc3cc2cc(c3O[C@@H]2O[C@H](CO)[C@@H](O)[C@H](O)[C@H]2O[C@H]2C[C@](C)(N)[C@H](O)[C@H](C)O2)Oc2ccc(cc2Cl)[C@H]1O", "activation": -0.312},
      {"smiles": "O=C(O)CC[C@@H](C(=O)O)N1C(=O)c2ccccc2C1=O", "activation": 0.125},
      {"smiles": "O=S(=O)(c1cccc2c(I)cccc12)N1CCCNCC1", "activation": 2.06},
      {"smiles": "CN(C)C(N)=NCCC[C@H](N)C(=O)O", "activation": 0.188},
      {"smiles": "CN1C2CCC1CC(OC(=O)C(O)c1ccccc1)C2", "note": "(stereo not given)", "activation": 1.19},
      {"smiles": "Cn1c(=O)c2[nH]c(-c3ccccc3)nc2n(C)c1=O", "activation": 0.875},
      {"smiles": "CN=c1nc(-c2ccccc2)n(-c2ccccc2)s1", "activation": 13},
      {"smiles": "Fc1ccc(C(OCCCc2cnc[nH]2)c2ccc(F)cc2)cc1", "activation": -5.06},
      {"smiles": "CC(=O)N[C@H](C(=O)O)C(C)(C)SN=O", "activation": 0.812},
      {"smiles": "CCCN(CC1CC1)c1nc(C)nc(Nc2c(Cl)cc(Cl)cc2Cl)c1Cl", "activation": -7.44},
      {"smiles": "CN1[C@@H](CC(=O)c2ccccc2)CCC[C@H]1C[C@H](O)c1ccccc1", "activation": 0.5},
      {"smiles": "O=Nc1ccc2oc(=O)ccc2c1", "activation": -0.5},
      {"smiles": "O=c1[nH]c2cc([N+](=O)[O-])c([N+](=O)[O-])cc2[nH]c1=O", "activation": 1.31},
      {"smiles": "COC(=O)c1c(C)[nH]c(C)c1C(=O)c1ccccc1Cc1ccccc1", "activation": 7.25},
      {"smiles": "Fc1cccc(/C=N/N=C/c2cccc(F)c2)c1", "activation": -7.56}
    ]}
  ]
}
